Measured values: PubChem BioAssay (EPA / NIEHS)
Activity calls are given as the source filed them. The calls were made as follows: active = hit-call score of the fitted dose curve at least 0.9, where 1 is the maximum; inactive = score below 0.9.

assay: ATG_TAL_CIS: Attagene CIS-FACTORIAL HepG2 Assay for human TAL Basal Promoter (AID 2282966); conditions: HepG2 Attagene cis-factorial TAL promoter reporter; actives raise or lower the signal
Method: ATG_CIS is a cell-based, multiplexed-readout assay that uses HepG2, a human liver cell line, with measurements taken at 24 hours after chemical dosing in a 24-well plate.ATG_TAL_CIS is one of 52 assay component(s) measured or calculated from the ATG_CIS assay. It is designed to make measurements of mRNA induction, a form of inducible reporter, as detected with fluorescence intensity signals by Reverse transcription polymerase chain reaction (RT-PCR) and Capillary electrophoresis technology.Data from the assay component ATG_TAL_CIS was analyzed into 1 assay endpoint. This assay endpoint, ATG_TAL_CIS, was analyzed with bidirectional fitting relative to DMSO as the negative control and baseline of activity. Using a type of inducible reporter, measures of mRNA for gain or loss-of-signal activity can be used to understand the background control at the transcription factor-level as they relate to the gene . Furthermore, this assay endpoint can be referred to as a secondary readout, because this assay has produced multiple assay endpoints where this one serves a background control function. To generalize the intended target to other relatable targets, this assay endpoint is annotated to the background measurement intended target family, where the subfamily is internal marker.
Human liver HepG2 cells are transiently transfected with multiple reporter transcription units (MRTUs) in 6-well plates using FuGene 6 reagent (Roche; 3 ml FuGene/1 mg DNA). The MRTU constructs are regulated by a cis-regulating element (promoter). […] A major difference between the CIS and TRANS system is that in CIS activities of endogenous TFs are measured, whereas the TRANS assay evaluates changes in activities of exogenous, chimeric NR-Gal4 proteins. […] At the end of 24 hour incubation, total RNA was isolated using TriZol reagent (Invitrogen). The isolated RNA is then reverse-transcribed using oligo(dT) primer and Mo-MLV reverse transcriptase (Invitrogen) with DNAse I (Ambion) treatment for 30 min. The one-tenth of the produced cDNA was amplified by PCR using Taq DNA polymerase (Invitrogen) and two reporter sequence-specific primers. The PCR products were fluorescently labeled by primer extension with 6-arboxyfluorescein (6-FAM) 5'-labeled reporter sequence-specific primer (2 min at 95 C, 20 s at 68 C and 10 min at 72 C) and these products were digested with 5U of HpaI (New England Biolabs) for 2h at 37 C. The fragments were purified using Qiaquick PCR columns (Qiagen), analyzed on an ABI 3130xL genetic analyzer (Applied Biosystems) with peak positions identified by using a set of X-rhodamine (ROX)-labeled MapMarker1000 molecular weight standards (BioVentures). The raw capillary electrophoresis data was processed using Attagraph software (Attagene).

SMILES	outcome	AC50
CCCCCCCCCCCCCO	inactive	–
CC=Cc1ccc(O)c(OC)c1	inactive	–
CCCc1cc(=O)[nH]c(=S)[nH]1	inactive	–
CCCCCC(=O)O	inactive	–
Nc1nc(N)c2nc(CNc3ccc(C(=O)N[C@@H](CCC(=O)O)C(=O)O)cc3)cnc2n1	inactive	–
CCNc1cccc(C)c1	inactive	–
COc1ccc(C)cc1N	inactive	–
CCc1c(C(=O)NN2CCCCC2)nn(-c2ccc(Cl)cc2Cl)c1-c1ccc(Br)cc1	inactive	–
COCCOC[C@H](CC1(C(=O)NC2CCC(C(=O)O)CC2)CCCC1)C(=O)Oc1ccc2c(c1)CCC2 (stereo not given in full)	inactive	–
CC(=O)Oc1ccccc1C(=O)O	inactive	–
Cc1nc(-c2ccc3c(c2)CCN(CCC2CCC(NC(=O)/C=C/c4ccc(F)cc4)CC2)CC3)no1 (stereo not given)	inactive	–
CC1(C)NC(=O)NC1=O	inactive	–
CCCCN(CCCC)CCCC	inactive	–
CN1CCCC1=O	inactive	–
O=C(OCCCCCOC(=O)c1ccccc1)c1ccccc1	inactive	–
Cc1ccc2ncccc2c1	inactive	–
Cc1ccc(N(C)C)cc1	inactive	–
O=[N+]([O-])C(CO)(CO)CO	inactive	–
Cc1oc(-c2ccccc2)nc1CCOc1cccc2c1ccn2CCC(=O)O	inactive	–
COc1cc(C=O)ccc1O	inactive	–

SMILES	outcome	AC50
CNC(=O)[C@H]1O[C@@H](n2cnc3c(NCc4cc(Cl)ccc4OCc4cc(C)no4)ncnc32)[C@H](O)[C@@H]1N	inactive	–
Cc1c(C(=O)O)c(O)cc2c1C(=O)c1c(O)c([C@@H]3O[C@H](CO)[C@@H](O)[C@H](O)[C@H]3O)c(O)c(O)c1C2=O	inactive	–
COc1cccc2c1C(=O)c1c(O)c3c(c(O)c1C2=O)C[C@@](O)(C(=O)CO)C[C@@H]3O[C@H]1C[C@H](N)[C@H](O)[C@H](C)O1	inactive	–
C1CCC(SSC2CCCCC2)CC1	inactive	–
Oc1ccc2c(c1)OC[C@@H](N1CCC(O)(c3ccc(F)cc3)CC1)[C@H]2O	inactive	–
Cc1ccc(C)c(O)c1C	inactive	–
NCC1(Cc2noc(=O)[nH]2)CCCCC1	inactive	–
Oc1ccc2ccccc2c1N=Nc1ccccc1	inactive	–
COC(=O)c1ccc(O)cc1	inactive	–
CC(=O)OC/C=C(\C)CCC=C(C)C	inactive	–
COCCOCCOC	inactive	–
Cc1cc(NC(=O)C(=O)O)cc(C)c1Oc1ccc(O)c2c1CCC2	inactive	–
C=CCc1ccc(O)c(OC)c1	inactive	–
COc1ccc(S(=O)(=O)N2C(=O)[C@@](c3ccccc3OC)(N3C[C@H](O)C[C@H]3C(=O)N(C)C)c3cc(Cl)ccc32)c(OC)c1	–	177 µM (active)
O=C(O)CCCCC(=O)O	inactive	–
CCCCCCCCCCO	inactive	–
FC(F)(F)C(F)(F)C(F)(F)C(F)(F)C(F)(F)C(F)(F)CCI	inactive	–
COc1cc(S(=O)(=O)O)c(C)cc1N=Nc1c(O)ccc2cc(S(=O)(=O)O)ccc12	inactive	–
Cc1cccc([N+](=O)[O-])c1C	inactive	–
CCCCCCCCCCCC(=O)OC	inactive	–
